Among the data in PubChem BioAssay (NCATS) are Potency, activity change, negative = inhibition and max response values, retold here.

Each structure is given as a SMILES string. Results filed as inconclusive are left out. Activity calls are given as the source filed them. Unless noted, the call rests on the fitted dose curve; in most records, active means well fitted curve in the direction sought with a large enough effect; inconclusive means small, poorly fitted or top-dose-only effect, or another doubt; inactive means no such curve, though single readings can be large; an effect the other way counts as inactive or inconclusive.

The target of experiment [1] is Cytochrome P450 3A4 (Homo sapiens) (UniProt P08684). The experiment is described as follows: qHTS Assay for Inhibitors and Substrates of Cytochrome P450 3A4 (AID 884). Further: nearly all actives have a fitted effect of over 50% in size. Further: potency means the concentration at half of the fitted maximal effect. On activity change, negative = inhibition: on the % scale 0 is the no-effect control and ±100 the full control effect. The essentials:
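20 nM human CYP3A4 with 25 uM Luciferin-PPXE (at KM) in 200 mM KPO4, preincubated 10 min with compound; NADPH regeneration started a 60 min RT reaction. Luciferin detected by luminescence, normalized to 57 uM ketoconazole as full inhibition.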

A short description of experiment [2]: Confirmation and Secondary Assay for Modulators of Hemoglobin Beta Chain Splicing at IVS2 654 locus (AID 910).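 Further: HeLa cells stably carrying EGFP split by mutant beta-globin IVS2-654 intron; per-well total GFP intensity by laser scanning cytometry after 2-day treatment; % of control where 0% means no effect.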 The method in brief: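 Readout: per-well total peak green fluorescence (488 nm ex, 500–520 nm em) from objects 5–250 µm, reflecting correct splicing of an EGFP-654 reporter. Compounds were applied for 2 days at 37 °C to overnight-plated HeLa EGFP-654 cells; controls were DMSO and 500 nM IVS2-654 PNA.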

Experiment [3] can be described thus: Confirmation and Secondary Assay for Modulators of Hemoglobin Beta Chain Splicing at IVS2 705 locus (AID 930).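 Further: HeLa cells stably expressing the EGFP-705 splicing reporter; GFP fluorescence per well restored by corrected splicing of the IVS2-705 intron in EGFP; % of control where 0% means no effect.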 The method in brief: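 Secondary splice-site specificity test uses HeLa expressing CMV-driven EGFP interrupted by IVS2-705; cells were treated 2 days at 37C with 500 nM antisense PNA as positive control.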
Experiment [4] is described as follows: qHTS Assay for Lipid Storage Modulators (AID 1519; calls by dose curve; on activity change, negative = inhibition: on the % scale 0 is the no-effect control and ±100 the full control effect). The settings on record: Drosophila S3 cells, BODIPY lipid droplet/cell ratio, laser cytometry, cells loaded with oleic acid; for activity change, negative = inhibition: at 57.5 µM (top of the series). The method in brief:
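Cells seeded at 5,000 per well were treated with compounds over a concentration series and loaded with oleic acid (400 uM, as added). Lipid droplet fluorescence (488 nm excitation, 500-530 nm channel) was read by laser-scanning cytometry and normalized to 20 uM Triacsin C.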

Experiment [5] addresses Ubiquitin carboxyl-terminal hydrolase 1 (Homo sapiens) (UniProt O94782). Kind of experiment: Inhibitors of USP1/UAF1: Pilot qHTS (AID 504865).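 Further: rhodamine fluorescence freed from ubiquitin-rhodamine substrate followed over time; top concentration of the series differs between compounds; on the % scale 0 is the no-effect control and ±100 the full control effect; nearly all actives have a fitted effect of over 35% in size.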 The method in brief:
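USP1/UAF1 complex (1nM) preincubated with compound 15 min at room temperature, then Ub-Rho substrate (150nM final) added. Fluorescence read kinetically at 480/540 nm, 6 reads every 60 seconds. Buffer: 50mM HEPES pH 7.8, 0.5mM EDTA, 0.1 mg/ml BSA, 1mM TCEP, 0.01% Tween-20.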

Setting [6] is: measured here: cell count channel max response.
Setting [7] is: measured here: lipid channel max response.

Sequence of Ubiquitin carboxyl-terminal hydrolase 1 (Homo sapiens) (O94782 whole entry, looked up): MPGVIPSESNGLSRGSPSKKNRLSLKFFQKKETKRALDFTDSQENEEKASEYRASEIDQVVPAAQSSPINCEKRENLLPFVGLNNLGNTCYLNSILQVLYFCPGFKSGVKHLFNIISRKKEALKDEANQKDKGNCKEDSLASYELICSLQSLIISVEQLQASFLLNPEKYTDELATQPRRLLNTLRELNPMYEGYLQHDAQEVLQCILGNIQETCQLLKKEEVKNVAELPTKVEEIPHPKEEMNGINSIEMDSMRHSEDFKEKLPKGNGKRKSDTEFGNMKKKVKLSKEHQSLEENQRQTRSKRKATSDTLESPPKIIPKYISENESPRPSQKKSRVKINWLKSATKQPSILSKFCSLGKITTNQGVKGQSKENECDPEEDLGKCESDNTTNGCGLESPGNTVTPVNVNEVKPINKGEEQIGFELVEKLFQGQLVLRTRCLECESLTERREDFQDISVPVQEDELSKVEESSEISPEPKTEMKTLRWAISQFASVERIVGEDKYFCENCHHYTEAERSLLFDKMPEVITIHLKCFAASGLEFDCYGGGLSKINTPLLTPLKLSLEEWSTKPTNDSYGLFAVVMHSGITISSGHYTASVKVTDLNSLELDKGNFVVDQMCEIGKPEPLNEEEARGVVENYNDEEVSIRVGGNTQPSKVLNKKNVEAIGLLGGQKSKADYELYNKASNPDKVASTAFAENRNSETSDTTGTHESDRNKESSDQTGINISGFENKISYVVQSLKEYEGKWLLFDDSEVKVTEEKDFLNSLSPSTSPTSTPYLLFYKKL
Sequence of Cytochrome P450 3A4 (Homo sapiens) (P08684 whole entry, looked up): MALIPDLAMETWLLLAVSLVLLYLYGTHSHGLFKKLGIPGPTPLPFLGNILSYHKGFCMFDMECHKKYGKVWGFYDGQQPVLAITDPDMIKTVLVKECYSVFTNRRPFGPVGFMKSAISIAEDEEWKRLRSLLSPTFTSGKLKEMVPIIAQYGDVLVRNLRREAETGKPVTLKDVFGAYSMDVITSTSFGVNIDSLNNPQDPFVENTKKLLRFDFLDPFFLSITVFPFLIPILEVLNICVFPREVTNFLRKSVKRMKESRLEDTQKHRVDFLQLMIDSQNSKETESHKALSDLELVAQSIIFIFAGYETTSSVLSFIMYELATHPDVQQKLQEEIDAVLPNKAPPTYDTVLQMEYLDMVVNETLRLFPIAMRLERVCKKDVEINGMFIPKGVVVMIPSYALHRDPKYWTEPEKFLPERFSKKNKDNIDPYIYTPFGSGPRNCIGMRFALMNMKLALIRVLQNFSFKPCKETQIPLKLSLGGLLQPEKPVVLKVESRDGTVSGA

Regarding `Cc1c(O)cc(O)c2c(=O)c(-c3ccc(O)cc3)coc12`, the Potency entry in experiment [1], in experiment [2], in experiment [3] and in experiment [5] was “inactive” throughout. In addition, the activity change, negative = inhibition in experiment [4] was 8.55% (inactive). For the same molecule, the figures for the max response in experiment [4] (setting [6]) and in experiment [4] (setting [7]) were 16.6% and 28%, respectively.

For the molecule `CC12CCC3C(CC3(C)C)C(C)(CCC1=O)O2` (stereo not drawn), the Potency entry in experiment [1], in experiment [2], in experiment [3] and in experiment [5] was “inactive” each time. For the same molecule, the activity change, negative = inhibition in experiment [4] is 8.76% (inactive). The max response in experiment [4] (setting [6]) turned out to be 19%; in experiment [4] (setting [7]), 26.9%.

With `CCCCCC1C(=O)CCC1CC(=O)OC` (stereo not drawn), the Potency result in experiment [1], in experiment [2], in experiment [3] and in experiment [5] was “inactive” each time. In addition, the activity change, negative = inhibition in experiment [4] is 7.58% (inactive). Besides, the max response in experiment [4] (setting [6]) came to 6.16%; in experiment [4] (setting [7]) it was 16%.

With `CC(=O)Oc1ccc2c(c1)CCC1C2CC[C@]2(C)C(=O)CCC12` (stereo partly drawn), the Potency result in experiment [1], in experiment [2], in experiment [3] and in experiment [5] was “inactive” each time. In experiment [4], the activity change, negative = inhibition was -6.33% (inactive). The max response in experiment [4] (setting [6]) is -13.1%; in experiment [4] (setting [7]), -17.8%.

`CC(=O)OC1CC[C@]2(C)C(=CCC3C4CCC(C(C)CCCC(C)C)[C@]4(C)CCC32)C1` (stereo partly drawn): the Potency entry in experiment [1], in experiment [2], in experiment [3] and in experiment [5] was “inactive” throughout. In addition, the activity change, negative = inhibition in experiment [4] is 5.26% (inactive). Also, the results for the max response in experiment [4] (setting [6]) and in experiment [4] (setting [7]) were 9.32% and 13.2%, respectively.

With `CC(=O)OC1CCC2(O)CC1(C)CCC1C2CC1(C)C` (stereo not drawn), the Potency result in experiment [1], in experiment [2], in experiment [3] and in experiment [5] was “inactive” in each case. Besides, the activity change, negative = inhibition in experiment [4] was 0.291% (inactive). The max response in experiment [4] (setting [6]) was found to be 16.4%; in experiment [4] (setting [7]), 18.1%.

Turning to `CC1CC[C@@]23CCC4(C)[C@@]5(C)CCC6C(C)(C)C(O)CC[C@@]6(C)C5C=C[C@@]4(OC2=O)C3C1C` (stereo partly drawn), the Potency in experiment [1] was 5.01 µM (active). For the same molecule, the Potency entry in experiment [2], in experiment [3] and in experiment [5] was “inactive” throughout. Moreover, the activity change, negative = inhibition in experiment [4] was 1.82% (inactive). Besides, the results for the max response in experiment [4] (setting [6]) and in experiment [4] (setting [7]) were 9.51% and 12.3%, respectively.

Turning to `Nc1ncnc2c1[nH]c(=O)n2C1OC(CO)C(O)C1O` (stereo not drawn), the Potency result in experiment [1], in experiment [2], in experiment [3] and in experiment [5] was “inactive” in each case. The activity change, negative = inhibition in experiment [4] was -0.198% (inactive). Moreover, the max response came to 11.6% in experiment [4] (setting [6]) and 24.7% in experiment [4] (setting [7]).

For the molecule `C=C1CCC(C2CC(=O)OC2=O)C(=O)CCC2C1CC2(C)C` (stereo not drawn), the Potency result in experiment [1], in experiment [2], in experiment [3] and in experiment [5] was “inactive” in each case. Besides, the activity change, negative = inhibition in experiment [4] was 4.44% (inactive). For the same molecule, the max response in experiment [4] (setting [6]) worked out at 19.1%; in experiment [4] (setting [7]), 26.1%.

Consider `COc1cc(-c2coc3cc(OC)c(OC)c(OC)c3c2=O)cc(OC)c1OC`, for which the Potency entry in experiment [1], in experiment [2], in experiment [3] and in experiment [5] was “inactive” in each case. Moreover, the activity change, negative = inhibition in experiment [4] is 2.36% (inactive). In addition, the max response in experiment [4] (setting [6]) is 17.7%; in experiment [4] (setting [7]) it was 21.5%.

Regarding `COc1ccc2c(c1OC)OCC(c1ccc(OC)c(OC)c1OC)C2` (stereo not drawn), the Potency entry in experiment [1], in experiment [2], in experiment [3] and in experiment [5] was “inactive” in each case. Further, the activity change, negative = inhibition in experiment [4] was 9.26% (inactive). The max response is 12.7% in experiment [4] (setting [6]) and 23.2% in experiment [4] (setting [7]).

On to `CCN1CCN(C(=O)NC(C(=O)NC2C(=O)N3C2SC(C)(C)C3C(=O)O)c2ccccc2)C(=O)C1=O` (stereo not drawn), for which the Potency entry in experiment [1], in experiment [2], in experiment [3] and in experiment [5] was “inactive” throughout. Further, the activity change, negative = inhibition in experiment [4] was 7.43% (inactive). The max response in experiment [4] (setting [6]) is -3.83%; in experiment [4] (setting [7]) it was 0.752%.

For `Nc1nc2c([nH]c(=O)n2C2OC(CO)C(O)C2O)c(=O)[nH]1` (stereo not drawn), the Potency result in experiment [1], in experiment [2], in experiment [3] and in experiment [5] was “inactive” throughout. Moreover, in experiment [4], the activity change, negative = inhibition was 1.54% (inactive). The figures for the max response in experiment [4] (setting [6]) and in experiment [4] (setting [7]) were 9.74% and 13.6%, respectively.

In the case of `CC1CC[C@]2(CO)CC[C@]3(C)C(=CCC4[C@@]5(C)CCC(O)C(C)(C)C5CC[C@@]43C)C2C1C` (stereo partly drawn), the Potency entry in experiment [1], in experiment [2], in experiment [3] and in experiment [5] was “inactive” each time. The activity change, negative = inhibition in experiment [4] was 6.23% (inactive). Further, the max response in experiment [4] (setting [6]) turned out to be 4.46%; in experiment [4] (setting [7]), 20%.

Turning to `CC(=O)OC1CC[C@@]2(C)C(CC[C@@]3(C)C2CC=C2C4CC(C)(C)CC[C@]4(C)CC[C@@]23C)C1(C)C` (stereo partly drawn), the Potency result in experiment [1], in experiment [2], in experiment [3] and in experiment [5] was “inactive” throughout. Further, the activity change, negative = inhibition in experiment [4] was 4.64% (inactive). Moreover, the max response in experiment [4] (setting [6]) turned out to be 6.83%; in experiment [4] (setting [7]), 14%.

Turning to `COc1cc(NS(C)(=O)=O)ccc1Cc1c2ccccc2nc2ccccc12`, the Potency entry in experiment [1], in experiment [2], in experiment [3] and in experiment [5] was “inactive” throughout. For the same molecule, the activity change, negative = inhibition in experiment [4] is 4.8% (inactive). The max response in experiment [4] (setting [6]) was 13%; in experiment [4] (setting [7]) it was 21.3%.

With `Cn1nnnc1SCC1=C(C(=O)O)N2C(=O)C(NC(=O)C(OC=O)c3ccccc3)C2SC1` (stereo not drawn), the Potency result in experiment [1], in experiment [2], in experiment [3] and in experiment [5] was “inactive” throughout. In addition, the activity change, negative = inhibition in experiment [4] is 4.18% (inactive). The max response in experiment [4] (setting [6]) was found to be 15%; in experiment [4] (setting [7]), 24.5%.

On to `O=C(O)c1ccc2c(c1)OCO2`, for which the Potency result in experiment [1], in experiment [2], in experiment [3] and in experiment [5] was “inactive” each time. Moreover, in experiment [4], the activity change, negative = inhibition was 6.55% (inactive). Further, the max response in experiment [4] (setting [6]) is 14.4%; in experiment [4] (setting [7]) it was 22.7%.

For the molecule `COc1c2ccccc2nc2occc12`, the Potency result in experiment [1], in experiment [2], in experiment [3] and in experiment [5] was “inactive” throughout. For the same molecule, the activity change, negative = inhibition in experiment [4] is 9.64% (inactive). The max response in experiment [4] (setting [6]) amounted to 24.3%; in experiment [4] (setting [7]), 38.1%.

`NCC1OC(OC2C(N)CC(N)[C@@H](O)[C@@H]2OC2O[C@H](CO)[C@@H](O[C@@H]3OC(CN)C(O)C(O)C3N)C2O)C(N)C(O)C1O` (stereo partly drawn): the Potency entry in experiment [1], in experiment [2], in experiment [3] and in experiment [5] was “inactive” each time. Further, the activity change, negative = inhibition in experiment [4] was 9.63% (inactive). For the same molecule, the max response in experiment [4] (setting [6]) came out at 15.6%; in experiment [4] (setting [7]), 30%.

As to `COc1c(OC)c2occc2c2oc(=O)ccc12`, the Potency in experiment [1] was 10 µM (active). Moreover, the Potency entry in experiment [2], in experiment [3] and in experiment [5] was “inactive” each time. The activity change, negative = inhibition in experiment [4] was 12.4% (inactive). Moreover, the max response in experiment [4] (setting [6]) amounted to 0.397%; in experiment [4] (setting [7]), 12.4%.

Consider `CCCc1cc(OC)c2c(c1)OCO2`, for which, in experiment [1], the Potency was 7.94 µM (active). The Potency result in experiment [2], in experiment [3] and in experiment [5] was “inactive” throughout. Besides, the activity change, negative = inhibition in experiment [4] is 11.5% (inactive). The figures for the max response in experiment [4] (setting [6]) and in experiment [4] (setting [7]) were -8.72% and 1.71%, respectively.

Take `C[C@@]12CCC3c4ccc(OS(=O)(=O)O)cc4CCC3C1CCC2O` (stereo partly drawn): the Potency entry in experiment [1], in experiment [2], in experiment [3] and in experiment [5] was “inactive” each time. Moreover, the activity change, negative = inhibition in experiment [4] was 4.64% (inactive). Further, the max response in experiment [4] (setting [6]) is 6.41%; in experiment [4] (setting [7]) it was 9.99%.

As to `OCC1OC(n2cnc3c(Cl)nc(Cl)nc32)C(O)C1O` (stereo not drawn), the Potency result in experiment [1], in experiment [2], in experiment [3] and in experiment [5] was “inactive” throughout. Also, the activity change, negative = inhibition in experiment [4] was 6.74% (inactive). For the same molecule, the max response amounted to 16.5% in experiment [4] (setting [6]) and 22.9% in experiment [4] (setting [7]).
